Hits are enriched below; roughly 4.7% of the tested compounds scored in any of these assays.
LMP1 NFkB inh – Epstein-Barr LMP1 NF-kappaB reporter inhibition | LMP1-induced NF-kappaB luciferase reporter cells, luminescence | inhibition, % at 12.5 µM | 350,000 compounds, 0.69% hits; in the data active means inhibition above about 41%;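 further: 0% = neutral control wells and 100% = reference inhibitor control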
TROY signal inh – TROY signaling inhibition; Q293 LMP1-TROYcd NF-kB luciferase reporter, 4 h; inhibition, % at 10 µM; 360,000 compounds, 0.98% hits;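 active means compounds whose plate-normalised and pattern-corrected inhibition of the luciferase reporter signal at the single screening dose is 50% or more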
TWEAK Fn14 block – TWEAK-Fn14 signaling inhibition | TWEAK-stimulated Fn14 reporter cells, luciferase luminescence, 8 h | inhibition, % at 10 µM | 360,000 compounds, 2% hits; in the data active means inhibition above about 50%
HSF-1 act – increases HSF-1 driven luciferase reporter signal. AID 504408. NIH3T3-HGL HSF-1 luciferase reporter, MG132, 8 h; 100% = twice DMSO control signal. 300,000 compounds, 1.7% hits. activation, % at 9 µM;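 active means mean replicate activation of at least 50% with a set share of replicates each reaching 50%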;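 further: 0% = median of the neutral control wells and 100% = twice that signal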
HSF1 inh – HSF1 inhibition; NIH3T3-HGL HSE-luciferase, MG132-induced, luminescence 8 h; hits give low values; activity change, negative = inhibition, % at 7.5 µM (by protocol); 300,000 compounds, 0.77% hits; AID 2098;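 active means more than half of replicate wells show activity change below -50%, luminescence cut by over half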;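 further: luciferase reports HSF-1 transcriptional activity via heat shock element; 0% = median of DMSO wells and -100% = zero luminescence signal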
HSP90 inh – inhibitors of HSP90 luciferase refolding in rabbit reticulocyte lysate; luciferase refolding luminescence, 3 h; inhibition, % at 5.6 µM; 290,000 compounds, 0.91% hits; AID 1789;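 active means inhibition above the screen-wide mean plus 3 SD, computed separately per campaign, cut at about 16% in these data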;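 further: 0% = DMSO wells and 100% = 60 µM geldanamycin wells; inhibitors lower the luminescence because luciferase stays unfolded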
The depositor's hits bear a star; . = no result given.

SMILES | LMP1 NFkB inh | TROY signal inh | TWEAK Fn14 block | HSF-1 act | HSF1 inh | HSP90 inh
O=C(c1ccco1)c1nnn(Cc2ccccc2)c1-c1ccccc1 | 1.8 | 8.1 | 5.2 | 64.4* | 38.7 | 0.4
CCC(C)[C@H]1CNC(=O)C(=O)N1CCCCC1CCCCC1 (stereo not given in full) | . | -9.7 | -2.9 | . | . | .
COc1ccc(S(=O)(=O)NC(=O)C2(C)CCN2C(=O)CC2CC2)cc1 (stereo not given) | . | 4.9 | -20.9 | . | . | .
O=C1c2cccc(-c3ccc(C(F)(F)F)cc3)c2C2CC=CCN12 (stereo not given) | . | 6.7 | -11.0 | . | . | .
COc1ccc2c(c1)C(=O)O[C@@H](c1ccccc1)C[C@@H](O)C(=O)CC2 | . | -8.0 | -28.1 | . | . | .
O=C(O)CCn1cc(/C=C\C(=O)c2ccc(Cl)cc2)c(-c2cccc(Br)c2)n1 | -5.7 | 21.1 | 64.2* | 13.4 | 14.1 | -5.9
Cc1cc(C)c2c(N)c(C(=O)Nc3cccc(C)c3C)sc2n1 | -13.4 | -28.8 | 11.1 | 52.4* | 13.2 | 1.5
Cc1cc2c(cc1C)C(c1cccc([N+](=O)[O-])c1)CC(=O)N2 (stereo not given) | -0.7 | -5.7 | -2.8 | 62.6* | 32.9 | -0.6
CSCC(CO)NS(=O)(=O)c1ccc(C)cc1 (stereo not given) | 2.3 | 56.6* | 23.2 | . | . | 3.3
CC(C)c1ccc(CNNC(=O)c2ccccc2)cc1 | -23.3 | -30.5 | -0.7 | 15.0 | 8.2 | -1.7
O=C1c2ccccc2C2=Nc3ccccc3SC(c3cccc(F)c3)C12 (stereo not given) | 12.2 | 71.0* | 48.0 | -4.3 | 3.0 | -1.0
OC[C@@H]1CN(Cc2ccccc2)C[C@H](n2cnc3c(NCc4ccncc4)ncnc32)O1 | . | -2.7 | -54.0 | . | . | .
COCCCNc1ccn2nc(-c3ccccc3)cc2n1 | . | 39.5 | 71.9* | . | . | .
O=C(Nc1cccc(-c2nnc(-c3ccccc3)o2)c1)c1ccc(Br)o1 | -4.0 | 58.4* | 40.2 | -10.2 | -0.9 | 5.7
CC(=O)N(CCC(c1ccccc1)c1ccco1)Cc1cccs1 (stereo not given) | -8.3 | 11.9 | 1.7 | 9.7 | 7.8 | 5.5
Cc1nc(C)c(C(=O)Nc2nc3c(C)cccc3s2)o1 | -3.4 | 35.3 | 70.2* | -40.0 | -33.8 | 2.7
O=C(Nc1ccc2oc(-c3ccncc3)nc2c1)c1ccc([N+](=O)[O-])o1 | -20.7 | 0.3 | 18.9 | 83.6* | 101.5 | -0.1
C#CC[N+]1(CC#Cc2ccccc2)CCCCC1 | 0.2 | 10.4 | -19.6 | 81.7* | 48.6 | -0.7
COCCNC(=O)C1(C)CCN(C(=O)/C=C/c2ccccc2)C1 (stereo not given) | . | 4.2 | 16.3 | . | . | .
O=C(NCc1ccccc1Cl)c1csc([C@@H]2O[C@H](CO)[C@H](O)[C@H](O)[C@H]2O)n1 | . | -2.9 | 0.6 | . | . | .
Oc1cccc(-c2nc3c4c(ncn3n2)-c2ccccc2CC42CCCC2)c1 | 15.1 | 41.4 | 71.4* | 3.9 | -4.6 | -1.0
CN(CC(=O)Nc1ccc(Cl)cc1)C(=O)c1ccc(S(=O)(=O)Nc2ccccc2)cc1 | -28.2 | -7.8 | 14.6 | -3.6 | -2.0 | .
N/C(=N\OC(=O)c1ccccc1)C(Cc1ccccc1)C(=O)NOC(=O)c1ccccc1 (stereo not given) | -40.0 | -6.7 | -7.7 | . | . | .
COc1cc(/C=N/Nc2nc(Nc3ccccc3)nc(-n3nc(C)cc3C)n2)cc(OC)c1OC | 13.4 | -1.8 | 44.7 | -36.0 | -27.0 | 1.5
O=C(Oc1cc(=O)oc2c1c(=O)n1c3c(cccc23)CC1)c1ccc(F)cc1 | . | -1.9 | -4.5 | -75.0 | -67.3* | -1.9
SMILES | LMP1 NFkB inh | TROY signal inh | TWEAK Fn14 block | HSF-1 act | HSF1 inh | HSP90 inh
O=C(CCl)Nc1cccc(Oc2cnccn2)c1 | -9.8 | -6.2 | 20.3 | 8.3 | -2.6 | 0.5
Cc1ccc(NC(=O)N2CCC(c3ccccc3)C2)cc1C (stereo not given) | -20.8 | -45.3 | 25.2 | 62.2* | 38.3 | 3.6
Nc1nc(=S)c2ncn([C@@H]3O[C@H](CO)[C@@H](O)[C@H]3O)c2[nH]1 | -39.5 | 15.3 | 12.6 | . | . | .
CN(C)CCNc1cccc2sc3ccc(O)cc3c(=O)c12 | . | -66.0 | -77.2 | . | . | .
C#CCOc1c(Cl)cc(/C=N/NC(N)=S)cc1OCC | -2.1 | -23.7 | 50.0 | -1.3 | -3.7 | 0.1
O=C1/C(=C/c2ccc([N+](=O)[O-])cc2)C=C(c2ccccc2)N1c1ccccc1 | -8.5 | -23.3 | -0.8 | 35.4 | 16.7 | -1.6
CCc1cc(-c2[nH]ncc2-c2ccc3c(c2)OCO3)c(O)cc1O | 10.0 | 68.3* | 92.4* | -23.8 | -15.1 | 1.4
Cc1ccc(NS(=O)(=O)c2ccc(Cl)c(C(=O)Nc3ccccc3-c3nc4ccccc4[nH]3)c2)cc1C | 0.5 | 39.2 | 91.4* | 7.3 | 0.3 | -4.8
Cc1csc(-c2cnn(-c3ccccc3)c2NC(=O)c2cccc(C(F)(F)F)c2)n1 | 7.0 | -1.4 | -12.2 | 80.8* | 48.2 | 2.6
O=C1c2ccccc2-c2onc3ccc(N4CCCC4)c1c23 | -4.8 | -25.3 | 1.2 | 93.2* | 59.0 | -0.4
COc1ccccc1C(=O)Nc1nnc([C@@H]2C[C@H](O)[C@@H](CO)O2)s1 | . | 7.8 | 3.4 | . | . | .
CCCCC(=O)N(C)c1c(C)nc2ccc(C(=O)N3CCN(S(=O)(=O)CC)CC3)cn12 | . | -17.0 | -2.4 | . | . | .
CCOc1ccc(-c2[nH]ncc2-c2ccc(Cl)cc2)c(O)c1 | 3.0 | -4.2 | -1.0 | 2.5 | 10.3 | -4.5
Cc1cc(N2CCN(C)CC2)ccc1NC(=O)c1c2c(nc3ccccc13)CCN(Cc1ccccc1)C2 | 77.1* | -85.0 | 11.9 | 25.0 | -0.6 | 8.2
O=C(O)c1ccc(NC(=O)c2ccc(Cl)cc2)c(NC(=O)c2ccc(Cl)cc2)c1 | 0.7 | -4.8 | -15.7 | -15.8 | -0.5 | -7.1
CC(=O)CSc1nc(N)c(C#N)c(-c2cccs2)c1C#N | 2.1 | 11.6 | 51.7* | -29.3 | -30.1 | -0.5
O=C1C(=Cc2ccccc2Cl)CCc2ccccc21 | . | 18.8 | 57.6* | . | . | .
CCN1CCN(Cc2ccc(NC(=O)c3ccc(C)c(NC(=O)c4cccc5[nH]ccc45)c3)cc2C(F)(F)F)CC1 | 61.7* | -28.3 | -171.9 | -61.5 | -55.0* | .
CC1CCN(c2nc(N(C)c3ccccc3)nc(N)c2[N+](=O)[O-])CC1 | -11.9 | -45.6 | -29.2 | 67.2* | 27.3 | -1.0
CCCC(NS(=O)(=O)c1ccc(-c2ccc(=O)[nH]n2)s1)c1cccs1 (stereo not given) | -13.5 | 34.9 | 58.0* | -8.4 | -4.3 | -1.3
O=C(Nc1nc(-c2cccs2)cs1)c1ccc(S(=O)(=O)N2CCCC2)cc1 | 18.8 | 65.6* | 92.6* | 4.8 | 5.8 | 6.2
O=C1/C(=C/c2ccc(O)c([N+](=O)[O-])c2)SC(=S)N1Cc1ccccc1 | -1.1 | 33.8 | 60.1* | 33.5 | 0.1 | -2.6
CC(=O)Nc1ccc2c(c1)C(N1CC3CCC(CC3)C1)c1ccccc1-2 (stereo not given) | -4.8 | -6.1 | -0.3 | . | . | .

Screening results: PubChem, several laboratories
